We go through 39 molecules from PubChem BioAssay (Tox21).

“And” between values parts separate entries of the source, which are not always exact repeats. Equal values may be shown once. A structure can be active in one record and inactive in another. The source made the active and inactive calls. Entries that show only a call come without a potency. Calls follow the shape of the dose curve; as a rule, active = well fitted activation curve with a large enough effect in the repeat runs; inconclusive = weak or mixed curves; inactive = flat fitted curve, though single readings scatter.
Potency is read from the fitted curve at half-maximal effect.

The assay is described as follows: A CellTox Green Cytotoxicity Assay to monitor cytotoxicity in HEK293 cells - 0 hour (AID 1224869). Also: nearly all actives have a fitted effect of over 50% in size. Conditions: CellTox Green fluorescence; series mostly up to 76.8 µM. The procedure, abridged:
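Tox21 screen in HEK293: membrane-impermeant cyanine dye fluoresces on binding dead-cell DNA; compound pinned 5 h post-seeding, plates held at 37 C, signal read repeatedly through 40 h.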
On to `OC[C@H]1O[C@@H]2O[C@H]3[C@H](O)[C@@H](O)[C@@H](O[C@H]4[C@H](O)[C@@H](O)[C@@H](O[C@H]5[C@H](O)[C@@H](O)[C@@H](O[C@H]6[C@H](O)[C@@H](O)[C@@H](O[C@H]7[C@H](O)[C@@H](O)[C@@H](O[C@H]8[C@H](O)[C@@H](O)[C@@H](O[C@H]1[C@H](O)[C@H]2O)O[C@@H]8CO)O[C@@H]7CO)O[C@@H]6CO)O[C@@H]5CO)O[C@@H]4CO)O[C@@H]3CO`, for which the Potency result was “inactive”.
The same measure for `CCCCC(CC)COCC1CO1` (centres undefined): “inactive”; for `Cc1cccc(C(=O)O)c1`: “inactive”; for `O=[N+]([O-])c1ccc2c(c1)Cc1ccccc1-2`: “inactive”.
The same measure for `CCCCC/C=C/C=C/C=O`: “inactive”.
Regarding `O=c1oc(=O)c2cc3c(=O)oc(=O)c3cc12`, the Potency result was “inactive”.
The same measure for `Cc1c(OCC(F)(F)F)ccnc1CS(=O)c1nc2ccccc2[nH]1` (centres undefined): “inactive”.
For the molecule `CCC(C)c1ccccc1O` (centres undefined), the Potency result is “inactive”.
The same measure for `Nc1ncn([C@@H]2O[C@H](CO)[C@@H](O)[C@H]2O)c(=O)n1`: “inactive”; for `CC(C)OC(=O)C(C)(C)Oc1ccc(C(=O)c2ccc(Cl)cc2)cc1`: “inactive”; for `Cc1ccc2c(n1)Oc1ccc(C(C)C(=O)OCC(=O)N(C)C)cc1C2` (centres undefined): “inactive”.
The value for `Brc1cc(Oc2cc(Br)c(Br)c(Br)c2Br)c(Br)c(Br)c1Br` was “inactive”.
The same measure for `CCCCOCCOCCOCCO`: “inactive”; for `CCCCC(CC)COP(=O)(OCC(CC)CCCC)OCC(CC)CCCC` (centres undefined): “inactive”; for `CCOC(=O)C(C#N)=C(c1ccccc1)c1ccccc1`: “inactive”.
For `CC(C(=O)O)c1cccc(C(=O)c2ccccc2)c1` (centres undefined), the Potency result was “inactive”.
The same measure for `CCC(C)CO` (centres undefined): “inactive”; for `O=C1OC2(c3cc(Br)c(O)c(Br)c3Oc3c2cc(Br)c(O)c3Br)c2c(Cl)c(Cl)c(Cl)c(Cl)c21`: 43.7 µM (active) and 26.5 µM (active); for `CC(CCC(=O)O)(c1ccc(O)cc1)c1ccc(O)cc1`: “inactive”.
The same measure for `C[C@]12CC[C@H]3[C@@H](CCC4=CC(=O)CC[C@@]43C)[C@@H]1CC[C@@H]2C(=O)CO`: “inactive”; for `Nc1ncnc2nc[nH]c12`: “inactive”; for `CC(C)OB(OC(C)C)OC(C)C`: “inactive”.
The same measure for `C#C[C@]1(O)CC[C@H]2[C@@H]3CCc4cc(OC)ccc4[C@H]3CC[C@@]21C`: “inactive”.
With `Clc1nc(Cl)c(Cl)c(Cl)c1Cl`, the Potency entry is “inactive”.
Take `CCCC(=O)O`: the Potency entry was “inactive”.
The value for `c1cc(-c2ccncc2)ccn1` was “inactive”; that for `C=C(C)C(=O)OCCOC(=O)C(=C)C` was “inactive”; that for `O=C(c1ccccc1)c1ccccc1O` was “inactive”.
The same measure for `CCCCC(CC)COC(=O)c1ccc(N(C)C)cc1` (centres undefined): “inactive”; for `CC1=CC2C3CC(C=C3C)C2C1` (centres undefined): “inactive and 38.9 µM (active)”; for `COC(=O)C1=C(C)NC(C)=C(C(=O)OCCN(C)Cc2ccccc2)C1c1cccc([N+](=O)[O-])c1` (centres undefined): “inactive”.
As to `CC(=O)Oc1ccccc1C(=O)Nc1ncc([N+](=O)[O-])s1`, the Potency result is “inactive”.
For the molecule `c1ccc2cc(Nc3ccc(Nc4ccc5ccccc5c4)cc3)ccc2c1`, the Potency entry was “inactive”.
The same measure for `CCCCc1oc2ccccc2c1C(=O)c1cc(I)c(OCCN(CC)CC)c(I)c1`: “inactive”; for `Cc1ccc(C)c(O)c1C`: “inactive”.
The value for `CC(C)Oc1ccc2c(=O)c(-c3ccccc3)coc2c1` was “inactive”; that for `OC(CCl)CCl` was “inactive”; that for `Cn1cnc([N+](=O)[O-])c1Sc1ncnc2nc[nH]c12` was “inactive”.
The value for `O=C(/C=C/c1ccccc1)OCc1ccccc1` was “inactive”.
